Reference: the supplement of paper PMC8728848
Shown is part of a subset that was picked to be rich in the strongest signals.

What was measured:
Assay in all cases: glycan array binding signal (z-score within array); higher = stronger binding
Conditions in all cases: glycan notation: IUPAC condensed, linker removed
[1] = target: Fuc(a1-2)Gal(b1-3)GalNAc(b1-3)Gal
Procedure, shortened: (§1)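 Glycan array data were curated from 3228 arrays in the Consortium for Functional Glycomics database and kept only where the protein sequence was available. Glycan names were converted to IUPAC-condensed notation, and columns mapping to the same glycan were averaged. The binding signal is a within-array Z-score, averaged across arrays of the same protein sequence at different concentrations or buffers and across linkers. Negative Z-scores can be read as non-binding.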

Fuc(a1-2)Gal(b1-3)GlcNAc = target: Fuc(a1-2)Gal(b1-3)GlcNAc
Procedure, shortened: as §1

[2] = target: Fuc(a1-2)Gal(b1-4)GlcNAc(b1-2)Man(a1-3)[Fuc(a1-2)Gal(b1-4)GlcNAc(b1-2)Man(a1-6)]Man(b1-4)GlcNAc(b1-4)[Fuc(a1-6)]GlcNAc
Procedure, shortened: as §1

[3] = target: Fuc(a1-2)Gal6S(b1-4)Glc6S
Procedure, shortened: as §1

[4] = target: Fuc(a1-2)[Gal(a1-3)]Gal(b1-3)GalNAc(b1-3)Gal(a1-4)Gal(b1-4)Glc
Procedure, shortened: as §1

[5] = target: Fuc(a1-2)[Gal(a1-3)]Gal(b1-4)[Fuc(a1-3)]Glc
Procedure, shortened: as §1

[6] = target: Fuc(a1-2)[GalNAc(a1-3)]Gal(b1-3)GlcNAc(b1-2)Man(a1-3)[Fuc(a1-2)[GalNAc(a1-3)]Gal(b1-3)GlcNAc(b1-2)Man(a1-6)]Man(b1-4)GlcNAc(b1-4)[Fuc(a1-6)]GlcNAc
Procedure, shortened: as §1

[7] = target: Fuc(a1-2)[GalNAc(a1-3)]Gal(b1-4)GlcNAc(b1-2)Man
Procedure, shortened: as §1

[8] = target: Fuc(a1-3)[Gal(b1-4)]Glc6S
Procedure, shortened: as §1

[9] = target: Fuc(a1-3)[Gal(b1-4)]GlcNAc(b1-2)Man(a1-3)[Fuc(a1-3)[Gal(b1-4)]GlcNAc(b1-2)Man(a1-6)]Man(b1-4)GlcNAc(b1-4)GlcNAc
Procedure, shortened: as §1

[10] = target: Fuc(a1-3)[Gal(b1-4)]GlcNAc(b1-2)Man(a1-3)[Fuc(a1-3)[Gal(b1-4)]GlcNAc(b1-2)Man(a1-6)]Man(b1-4)GlcNAc(b1-4)[Fuc(a1-6)]GlcNAc
Procedure, shortened: as §1

Gal(a1-3)Gal(b1-4)Glc = target: Gal(a1-3)Gal(b1-4)Glc
Procedure, shortened: as §1

Gal(a1-3)GalNAc = target: Gal(a1-3)GalNAc
Procedure, shortened: as §1

Gal(a1-4)Gal(b1-4)GlcNAc = target: Gal(a1-4)Gal(b1-4)GlcNAc
Procedure, shortened: as §1

Gal(b1-3)Gal = target: Gal(b1-3)Gal
Procedure, shortened: as §1

[11] = target: Gal(b1-3)GlcNAc(a1-3)Gal(b1-4)GlcNAc
Procedure, shortened: as §1

Gal(b1-3)GlcNAc(b1-2)Man = target: Gal(b1-3)GlcNAc(b1-2)Man
Procedure, shortened: as §1

[12] = target: Gal(b1-3)GlcNAc(b1-3)GalNAc
Procedure, shortened: as §1

[13] = target: Gal(b1-4)GalNAc(b1-3)[Fuc(a1-2)]Gal(b1-4)GlcNAc
Procedure, shortened: as §1

[14] = target: Gal(b1-4)GlcNAc(b1-2)Man(a1-3)[GlcNAc(b1-4)][Gal(b1-4)GlcNAc(b1-2)Man(a1-6)]Man(b1-4)GlcNAc(b1-4)GlcNAc
Procedure, shortened: as §1

[15] = target: Gal(b1-4)GlcNAc(b1-2)[Gal(b1-4)GlcNAc(b1-6)]Man(a1-6)[Gal(b1-4)GlcNAc(b1-2)Man(a1-3)]Man(b1-4)GlcNAc(b1-4)GlcNAc
Procedure, shortened: as §1

[16] = target: Gal(b1-4)GlcNAc(b1-3)Gal(b1-4)GlcNAc(b1-2)Man(a1-3)[Gal(b1-4)GlcNAc(b1-3)Gal(b1-4)GlcNAc(b1-2)Man(a1-6)]Man(b1-4)GlcNAc(b1-4)GlcNAc
Procedure, shortened: as §1

Gal(b1-6)Gal = target: Gal(b1-6)Gal
Procedure, shortened: as §1

Gal3S6S(b1-4)GlcNAc6S = target: Gal3S6S(b1-4)GlcNAc6S
Procedure, shortened: as §1

Gal4S(b1-4)GlcNAc = target: Gal4S(b1-4)GlcNAc
Procedure, shortened: as §1

[17] = target: GlcA3S(b1-3)Gal(b1-4)GlcNAc(b1-2)Man
Procedure, shortened: as §1

GlcNAc(b1-3)Gal = target: GlcNAc(b1-3)Gal
Procedure, shortened: as §1

[18] = target: GlcNAc(b1-3)Gal(b1-4)GlcNAc(b1-2)Man(a1-3)[GlcNAc(b1-3)Gal(b1-4)GlcNAc(b1-2)Man(a1-6)]Man(b1-4)GlcNAc(b1-4)[Fuc(a1-6)]GlcNAc
Procedure, shortened: as §1

[19] = target: GlcNAc(b1-3)Gal(b1-4)GlcNAc(b1-2)[GlcNAc(b1-3)Gal(b1-4)GlcNAc(b1-6)]Man(a1-6)[GlcNAc(b1-3)Gal(b1-4)GlcNAc(b1-2)Man(a1-3)]Man(b1-4)GlcNAc(b1-4)GlcNAc
Procedure, shortened: as §1

GlcNAc(b1-3)Man = target: GlcNAc(b1-3)Man
Procedure, shortened: as §1

B1: Als1 (Candida albicans), P46590 (protein)
chain: KTITGVFDSFNSLTWSNAANYAFKGPGYPTWNAVLGWSLDGTSANPGDTFTLNMPCVFKYTTSQTSVDLTADGVKYATCQFYSGEEFTTFSTLTCTVNDALKSSIKAFGTVTLPIAFNVGGTGSSTDLEDSKCFTAGTNTVTFNDGDKDISIDVEFEKSTVDPSGYLYASRVMPSLNKVTTLFVAPQCENGYTSGTMGFSSSNGDVAIDCSNIHIGITKGLNDWNYPVSSESFSYTKTCTSNGIQIKYQNVPAGYRPFIDAYISATDVNQYTLAYTNDYTCAGSRLQSKPFTLRWTGYKNSDAGSNGIVIVATTRTVTDSTTAVTTLPFNPSVDKTKTIEILQPIPTTTITTSYVGVTTSYLTKTAPIGETATVIVDVPYHTTTTVTSEWTGTITTTTTRTNPTDSIDTVVVQVP
- glycan array binding signal (z-score) [1]: 3.32
- glycan array binding signal (z-score) (Fuc(a1-2)Gal(b1-3)GlcNAc): -0.524
- glycan array binding signal (z-score) [2]: 1.97
- glycan array binding signal (z-score) [3]: -0.25
- glycan array binding signal (z-score) [4]: -0.049
- glycan array binding signal (z-score) [5]: 0.021
- glycan array binding signal (z-score) [6]: -0.413
- glycan array binding signal (z-score) [7]: -0.488
- glycan array binding signal (z-score) [8]: 3.38
- glycan array binding signal (z-score) [9]: 0.227
- glycan array binding signal (z-score) [10]: 0.146
- glycan array binding signal (z-score) (Gal(a1-3)Gal(b1-4)Glc): -0.664
- glycan array binding signal (z-score) (Gal(a1-3)GalNAc): -0.407
- glycan array binding signal (z-score) (Gal(a1-4)Gal(b1-4)GlcNAc): -0.303
- glycan array binding signal (z-score) (Gal(b1-3)Gal): -0.458
- glycan array binding signal (z-score) [11]: -0.432
- glycan array binding signal (z-score) (Gal(b1-3)GlcNAc(b1-2)Man): 0.092
- glycan array binding signal (z-score) [12]: -0.05
- glycan array binding signal (z-score) [13]: -0.644
- glycan array binding signal (z-score) [14]: 8.37
- glycan array binding signal (z-score) [15]: 7.7
- glycan array binding signal (z-score) [16]: 4.19
- glycan array binding signal (z-score) (Gal(b1-6)Gal): -0.739
- glycan array binding signal (z-score) (Gal3S6S(b1-4)GlcNAc6S): 3.22
- glycan array binding signal (z-score) (Gal4S(b1-4)GlcNAc): 0.401
- glycan array binding signal (z-score) [17]: -0.192
- glycan array binding signal (z-score) (GlcNAc(b1-3)Gal): 4.47
- glycan array binding signal (z-score) [18]: -0.201
- glycan array binding signal (z-score) [19]: 4.37
- glycan array binding signal (z-score) (GlcNAc(b1-3)Man): -0.282
